Bioassay records deposited in PubChem BioAssay by Johns Hopkins Ion Channel Center.
In the library only some 1.6% were active in any assay of this set; here they are far more common.
KCNQ2 pot: enhances the rat KCNQ2 potassium channel | O88943 | CHO-K1 KCNQ2, FluxOR thallium flux fluorescence; stronger effect = higher value | B-score at 10 µM | 310,000 tested, 0.54% active;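 active means fluorescence ratio B-score at least 3 SD of library B-scores, with initial fluorescence B-score within 3 of them, cut at about 5.3 in these data; same plate scores as AID 2156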;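 further: B-score of peak minus minimum over baseline fluorescence ratio after K+ and Tl+ stimulus; positive B-score means potentiation of KCNQ2 with more thallium influx and brighter signal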
KCNQ2 inh: inhibitors of rat KCNQ2 potassium channel; O88943; CHO-K1 KCNQ2, FluxOR thallium flux, 20 min; stronger effect = lower value; B-score at 10 µM; 310,000 tested, 1.1% active; AID 2156;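 active means fluorescence ratio B-score at most minus 3 library SDs, with starting brightness B-score within 2 library SDs, cut at about -5.5 in these data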
Starred values were filed as active, the others as inactive; i = inactive; . = no result shown.

SMILES | KCNQ2 pot | KCNQ2 inh
CCOC(=O)c1c(NC(=O)CN2CCCc3ccccc32)sc(C)c1C | . | i
COc1cc(C(=O)NC(=S)Nc2ccccc2N2CCOCC2)cc(OC)c1OC | . | i
CC(=O)Nc1ccc(S(=O)(=O)N2CCN(CCN3CCOCC3)CC2)cc1Cl | 1.3 | i
CCN1CCN(c2oc(COc3ccc(-c4ccccc4)cc3)nc2C#N)CC1 | . | i
Cc1ccc(-n2cc(-c3ccccc3)c3c(N4CCOCC4)ncnc32)cc1 | . | i
COc1cccc(N2CC(C)Cn3c2nc2c3c(=O)[nH]c(=O)n2C)c1 (stereo not given) | 0.94 | i
C=CCSc1nc2ccccc2c(=O)n1C1CCOC(C)(C)C1 (stereo not given) | -6 | -6*
Cc1nn(C(C)C(=O)N2CCc3ccccc32)c(C)c1[N+](=O)[O-] (stereo not given) | 0.01 | i
O=C(O)C1CCN(C(=O)CSc2nc3cc(Cl)ccc3c(=O)n2Cc2ccccc2)CC1 | . | i
CC(=O)N1CCN(c2cc(N3CCc4ccccc4C3)c(F)cc2[N+](=O)[O-])CC1 | -5.6 | -5.6*
CCCCN1C(=O)CCC(C(=O)O)C1c1ccc([N+](=O)[O-])cc1 (stereo not given) | . | i
CN1CCC(OC(=O)c2ccccc2)CC1 | 0.61 | i
CCOc1ccc(S(=O)(=O)Nc2nc3ccccc3nc2Nc2ccc(N3CCOCC3)cc2)cc1 | -5.6 | -5.6*
Cc1ccc(C)c(NC(=O)C(=O)NCC2CCCN2S(=O)(=O)c2cccs2)c1 (stereo not given) | . | i
CCOC(=O)N1CCC(NC(=O)c2oc3c(C)c(C)ccc3c2C)CC1 | -5.7 | -5.7*
Cc1ccc(Cc2nc3ccccc3[nH]2)cc1 | . | i
COc1ccc(S(=O)(=O)N2CCCCCC2)cc1C(=O)N(C)Cc1ccccc1F | -5.8 | -5.8*
Cc1ccc(NC(=S)NC(=O)c2ccc(Br)o2)c(C)c1 | 1.9 | i
COc1cc(OC)cc(C(=O)N[C@H](C(=O)OCc2cc(=O)oc3cc(C)ccc23)C(C)C)c1 | -7.7 | -7.7*
O=C1C2C(c3ccccc3)CC=CC2[C@H](c2ccc(C(F)(F)F)cc2)N1Cc1ccccc1 (stereo not given in full) | -7.8 | -7.8*
S=c1[nH]nc(-c2cc3c(s2)-c2ccccc2CC3)o1 | 16* | i
COc1ccc(-c2noc(CNC(=O)c3ccoc3C)n2)cc1OC | . | i
Cn1c(C(=O)NCCc2c[nH]c3ccccc23)cc2sccc21 | . | i
c1ccc(-c2nnc(-c3c[nH]c4ccccc34)nc2-c2ccccc2)cc1 | -6.8 | -6.8*
CN(CCO)CCC(=O)NC1(C)CS(=O)(=O)CC1S(=O)(=O)O (stereo not given) | 0.33 | i
SMILES | KCNQ2 pot | KCNQ2 inh
COc1cc(Cl)c(C)cc1NC(=O)CNC(C)c1ccccc1OC (stereo not given) | -5.8 | -5.8*
CN(C)CCNc1ncnc2c1sc1nc(-c3ccccc3)c3c(c12)CCCC3 | -7.8 | -7.8*
O=C(COc1ccccc1)OC(C(=O)c1ccccc1)c1ccccc1 (stereo not given) | 1.7 | i
COc1ccc(Cl)cc1C(=O)OCC(=O)N(C)CC(=O)Nc1ccc(F)cc1 | 2.7 | i
CCOc1c(C)cnc2c1c(=O)n(Cc1cccc(Cl)c1)c(=O)n2C | . | i
O=C(CSc1ccccc1)NCc1ccccc1 | . | i
COc1cc(NC(=S)N2CCCCC2C)c(OC)cc1Cl (stereo not given) | . | i
CCOC(=O)c1c(N2C(=O)Nc3ccccc3N2O)n[nH]c1-c1cccc(Cl)c1 | 10* | i
CCOc1ccc(C(C)=O)cc1CN1C(=O)NC(C)(C2CC2)C1=O (stereo not given) | 0.01 | i
CCOC(=O)c1sc(=NC(=O)/C=C/c2ccccc2)n(C)c1C | . | i
COc1ccc(CCN2CC(C(=O)NCCc3ccccc3C)CCC2=O)cc1 (stereo not given) | . | i
CCOc1ccc(-c2cc(N)n(S(=O)(=O)c3ccc(OC)cc3)n2)cc1 | 2 | i
COc1ccccc1/C=C(/CC(=O)NCc1ccc(F)cc1)c1nc2ccccc2s1 | -6.8 | -6.8*
COc1cc(CNCCCCO)ccc1OCc1ccccc1F | 0.1 | i
Cc1onc(-c2c(Cl)cccc2Cl)c1C(=O)NN1CCCCCC1 | . | i
OCCN1CCN(CC(O)COc2ccc(C34CC5CC(CC(C5)C3)C4)cc2)CC1 (stereo not given) | -7.1 | -7.1*
Cc1ccc(NC(=O)C(Cc2ccccc2)n2cccc2)cc1 (stereo not given) | . | i
CCN(CCNC(=O)c1ccc(C#N)cc1)c1cccc(C)c1 | . | i
Cc1ccc(-c2cc(C(F)F)n3ncc(C(=O)N4CCc5ccccc5C4)c3n2)cc1 | . | i
CC1=NN(c2nc3ccccc3[nH]2)C(=O)C1Cc1ccccc1 (stereo not given) | 0.01 | i
Nc1c2c(nc3sc4c(c13)CCCCC4)CCCCC2 | . | i
COc1ccc(CN(Cc2ccccn2)C(=O)CN2C(=O)COc3ccccc32)cc1 | 0.38 | i
